Shown are actives, neighbours in structure and some others; about 4.7% of the full set was active somewhere.
D1 antagonist: blocks dopamine activation of the human D1 receptor. activity change, negative = inhibition, % at 10 µM. HEK293 TREx D1 cells, calcium flux, dopamine EC80; stronger effect = lower value. 360,000 tested, 3.2% active. P21728; in the data active = activity change below about -30%
Target sequence (P21728 whole entry, looked up): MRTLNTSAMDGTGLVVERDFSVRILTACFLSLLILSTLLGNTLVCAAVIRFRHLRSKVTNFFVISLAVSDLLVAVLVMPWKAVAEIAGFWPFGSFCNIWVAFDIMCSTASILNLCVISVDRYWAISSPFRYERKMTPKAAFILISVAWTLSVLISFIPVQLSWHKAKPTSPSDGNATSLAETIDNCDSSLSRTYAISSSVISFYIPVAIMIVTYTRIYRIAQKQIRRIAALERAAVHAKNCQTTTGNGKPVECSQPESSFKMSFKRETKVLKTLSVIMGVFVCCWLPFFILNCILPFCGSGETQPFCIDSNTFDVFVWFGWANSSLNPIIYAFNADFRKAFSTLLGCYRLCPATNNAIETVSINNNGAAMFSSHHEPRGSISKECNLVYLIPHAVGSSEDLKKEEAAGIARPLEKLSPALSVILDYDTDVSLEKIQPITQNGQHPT
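HEK293 T-REx cells expressing inducible, force-coupled D1 receptor; no-wash Ca dye, 30–90 min RT. Cmpd → 180 s read at 1 Hz → EC80 DA → 180 s read.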
D1 PAM: enhances dopamine response at the human D1 receptor; P21728; HEK293 TREx D1 cells, calcium flux, dopamine EC20 potentiation; potentiation, % at 10 µM; 360,000 tested, 0.036% active; in the data active = potentiation above about 30%
TRHR agonist: TRH receptor (human) agonism; AID 493084; P34981; activation, % at 2 µM; 360,000 tested, 0.18% active; TRHR cells, calcium flux fluo-8, FDSS agonist mode
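TRHR-expressing cells loaded with fluo-8 calcium dye; 23 nL library compound pin-transferred, kinetic FDSS fluorescence (Ex 480/Em 530) recorded about 180 s for agonist-induced calcium release, before a 10 nM TRH EC20 addition for potentiator mode.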
TRHR enhancer: allosterically enhances the human TRH receptor | P34981 | TRHR cells, fluo-8 calcium fluorescence, EC20 TRH enhancement | enhancement, % at 2 µM | 360,000 tested, 0.66% active | AID 493056; in the data active = enhancement above about 30%
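Enhancer read-out: after compound pinning and an initial kinetic agonist-mode read, an EC20 of TRH (10 nM final) was injected and fluo-8 calcium signal (Ex 480/Em 530) followed at 1 s/cycle for 100 cycles in TRHR-expressing cells.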
D1 agonist: agonists of human D1 dopamine receptor; P21728; HEK293 T-REx D1 cells, calcium flux, agonist mode; activation, % at 2 µM; 360,000 tested, 1% active
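Tetracycline-induced HEK293 TREx D1 cells, force-coupled to calcium signalling, were dye-loaded with a no-wash calcium kit. Compound was pin-added after a 10 s baseline. Fluorescence was read kinetically at 1 cycle/s for 180 s, with calcium rises flagged as agonism.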
A number is an active result; – = inactive; · = no result shown; ! = a repeat was not active. Cut-off read from the data, not from the text of the source, unless noted: active = activation above about 30%; inactive = the rest.

SMILES | D1 antagonist | D1 PAM | TRHR agonist | TRHR enhancer | D1 agonist
COc1cccc(N2CC(NC(=O)c3ccc(S(=O)(=O)N4CCCCC4)cc3)CC2=O)c1 (stereo unspecified) | · | – | – | – | –
CCc1ccc(C2c3c(-c4cc(C)ccc4O)n[nH]c3C(=O)N2Cc2cccnc2)cc1 (stereo unspecified) | – | – | – | – | –
Cc1ccc(CNC(=O)C2CCC(=O)N(CCc3cccc(F)c3)C2)cc1 (stereo unspecified) | -43 | – | – | – | –
CCCOc1ccc(C(=O)NNC(=S)NC(C)=O)cc1 | -34 | – | – | – | –
O=c1[nH]c(SCc2nc3c(cnn3-c3ccccc3)c(=O)[nH]2)nc2ccccc12 | – | – | – | – | –
COc1ccc2cc(-c3nc4ccc(C(=O)O)cc4[nH]3)c(=O)oc2c1 | – | – | – | – | –
O=C(NCc1ccco1)C1CCN(C(=O)N2CCOc3ccc(Cl)cc32)CC1 | – | – | – | – | –
COc1ccccc1CNc1ccc(-c2nc(-c3cccc(C)c3)no2)cc1[N+](=O)[O-] | – | – | – | – | –
COc1cccc(-c2nc(CS(=O)(=O)CC(=O)NCC(C)c3ccccc3)c(C)o2)c1 (stereo unspecified) | – | – | – | – | 70
Cc1ncsc1CCOC(=O)c1cccc([N+](=O)[O-])c1 | -33! | – | – | – | –
CCOC(=O)c1c(C)sc(-c2c(-c3ccccc3)[nH]c3[nH]c(=O)[nH]c(=O)c23)c1O | – | – | – | – | 39.5
Cc1cc(=O)n(Cc2cccc(Br)c2)c2c1c(C)nn2-c1ccccc1 | -79.2 | – | – | – | –
COCC(C)N1CCC(Oc2cccc(C(=O)NCCc3ccccc3)c2)CC1 (stereo unspecified) | -39 | – | – | – | –
CC(C)(C)C1CCC2(CC1)NC(CO)(CO)CO2 (stereo unspecified) | -34 | – | – | – | –
CN(C)S(=O)(=O)c1ccc2c(c1)c(=O)c(C(=O)N1CCN(c3cccc(Cl)c3)CC1)cn2C | – | – | – | – | –
CCOc1cc(C(=O)NCc2ccc3c(c2)CCN3C(=O)c2ccc(F)cc2)cc(OCC)c1OCC | – | – | – | – | –
COc1cccc(NC(=O)CSc2nc(=O)n(Cc3ccncc3)c3c2CCC3)c1 | · | – | – | – | –
CCN1C(=O)[C@H]2[C@@H](c3ccc(-c4cc(C(C)=O)cs4)cc3)N3CCC[C@@]3(C(=O)OC)[C@H]2C1=O | -31.1 | – | – | – | –
CCOc1ccc(NC(=O)CN2CCN(Cc3ccccc3)S2(=O)=O)cc1 | – | – | – | – | –
CC1CN(C)C(C)C/C1=N/Oc1ccccc1[N+](=O)[O-] (stereo unspecified) | – | – | – | – | –
CC(Oc1ccccc1)C(=O)Nc1ccc(C(=O)OCc2cc(=O)n3nc(C4CC4)sc3n2)cc1 (stereo unspecified) | – | – | – | – | –
COc1ccc(C(=O)NNC(=S)NC(=O)c2ccco2)cc1 | – | – | – | – | –
CCC(=O)N1CCc2cc(CNC(=O)C(CC)c3ccccc3)ccc21 (stereo unspecified) | – | – | – | – | –
O=C(NCc1cccs1)c1cc(-c2ccc(O)cc2)on1 | – | – | – | – | 49.9
Cc1ccc(NC(=O)c2c(C)nc3sc(C(=O)Nc4ccc(F)cc4)c(N)c3c2-c2ccccc2Cl)c(C)c1 | -39 | – | – | – | –
SMILES | D1 antagonist | D1 PAM | TRHR agonist | TRHR enhancer | D1 agonist
CCOc1ccc(S(=O)(=O)N(CC(=O)Nc2ccc3c(c2)OCO3)c2ccc(C)cc2)cc1 | – | – | – | – | –
CCCOc1ccc(CNC(=O)c2ccc3c(c2)N(Cc2ccccc2)CCS3)cc1 | – | – | – | – | –
CCOc1ccc(CCNC(=O)c2cccc(-n3cnnn3)c2)cc1OCC | -31 | – | – | – | –
CCn1cc(C(=O)N2CCN(c3cccc(Cl)c3)CC2)c(=O)c2cc(S(=O)(=O)N3CCOCC3)ccc21 | – | – | – | – | –
Cc1ccc(-c2c(C(=O)N/N=C/c3ccc(OC(C)C)cc3)nnn2-c2nonc2N)cc1 | – | – | – | 33 | 55
COc1cc(CNCCCN2CCOCC2)ccc1OCC(=O)NC(C)(C)C | – | – | – | – | –
CC(C)(C)C(=O)Nc1ccc2nc(SCCOc3ccccc3Cl)sc2c1 | – | – | – | – | 30
COc1cccc2c1C(=O)c1c(O)c3c(c(O)c1C2=O)C[C@@](O)(C(C)=O)C[C@@H]3O[C@H]1C[C@H](N)[C@H](O)[C@H](C)O1 | – | – | – | – | 44
Cc1cccc(-c2nc3scc(CCNS(=O)(=O)c4ccc(F)cc4C)n3n2)c1 | · | – | – | – | –
